DT40 TDP1 CPT: growth inhibition of DT40 Tdp1-/-;hTDP1 cells with camptothecin (screen for TDP1 inhibitors). chicken DT40 Tdp1-/-;hTDP1 cells + 20 nM CPT, ATP luminescence, 48 h. Potency, µM (highest dose often 46.2 µM), for inactives: at the top dose activity change, negative = growth inhibition, usual class: inhibitors. 420,000 compounds, 12% hits. AID 686979; also: potency is read from the fitted curve at half-maximal effect; nearly all actives have a fitted effect of over 55% in size
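Cell growth measured by CellTiter-Glo luminescence after a minimum 48 h, 37 C compound exposure with 20 nM CPT in Tdp1-knockout DT40 cells stably expressing hTDP1, seeded 400/well; qHTS titration format.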
ELG1 repair inh: ELG1-dependent DNA repair inhibition; 330,000 compounds, 2.3% hits; Potency, µM (series often up to 46.1 µM), for inactives: at the top dose activity change, negative = inhibition, actives largely listed as inhibitors; HEK293T ELG1-luciferase reporter, luminescence, 16 h; DNA damage induced by 5-fluorouridine; also: potency is read from the fitted curve at half-maximal effect; nearly all actives have a fitted effect of over 55% in size
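5-Fluorouridine DNA damage + compound/DMSO, 2,000 cells/well, 16 h, 37 °C/5% CO2. ONE-Glo, 30 min RT, luminescence. Readout = decrease in reporter signal.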
TDP1 cell noCPT: qHTS for Inhibitors of human tyrosyl-DNA phosphodiesterase 1 (TDP1): qHTS in cells in absence of CPT | DT40 Tdp1-/- hTDP1 cells, no CPT, ATP luminescence, 48 h | Potency, µM (doses to about 46.2 µM), inactives show at the highest dose activity change, negative = growth inhibition, actives largely listed as inhibitors | 420,000 compounds, 15% hits | AID 686978, 2013; also: potency is read from the fitted curve at half-maximal effect; nearly all actives have a fitted effect of over 55% in size
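Stably hTDP1-transfected Tdp1-null chicken DT40 cells were treated with library compounds minus camptothecin and grown for at least 48 hr at 37 °C, after which cellular ATP was quantified by luminescence.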
IL1B secr inh: blocks inflammasome-driven IL-1 beta release; THP-1 LPS/ATP IL-1B secretion, AlphaLISA, 16 h; stronger effect = lower value; activity change, % at 57.5 µM; 360,000 compounds, 4.7% hits; in the data active = activity change below about -50%; inconclusive = mostly about -30% to -49%
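THP-1 cells pretreated 1 hr with compounds (up to 57.5 uM final), then stimulated with LPS (250 ng/mL final) plus ATP (1.25 mM final); secreted IL-1B measured by AlphaLISA after 16 hr, decreased signal indicating inhibition.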
HT1080-NT tox: kills 2HG-producing HT-1080-NT fibrosarcoma cells. HT-1080-NT fibrosarcoma viability, CellTiter-Glo ATP luminescence, 48 h. Potency, µM (titrated, usually from 46.1 µM), for the others: top-dose activity, negative = less viability, usual class: cytotoxic. 360,000 compounds, 1.6% hits;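 also: NT is the 2HG producing partner of a matched IDH1 knockdown line; potency is read from the fitted curve at half-maximal effect; 0% = DMSO-treated cells and -100% = media-only wells without cells; nearly all actives have a fitted effect of over 55% in size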
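HT-1080-NT; 750 cells/well; 5% FBS RPMI; 48 h compound, 37 degrees C; CellTiter-Glo luminescence; curve fitting and curve-class assignment.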
HT1080 IDH1KD tx: kills HT-1080 cells with IDH1 knockdown. AID 686971. 360,000 compounds, 2% hits. Potency, µM (top dose mostly 46.1 µM), inactives show top-dose activity, negative = toxicity, actives largely listed as cytotoxic. HT-1080 IDH1 knockdown viability, ATP luminescence, 48 h;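 also: potency is read from the fitted curve at half-maximal effect; 0% = DMSO wells and -100% = cell-free medium wells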
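Assay cells: HT-1080 with IDH1 knockdown, 750 per well, RPMI/5% FBS. Exposure: 48 h at 37 °C following 2 h pre-incubation. Read: CellTiter-Glo luminescence; fitted concentration-response, curve class assigned.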
* hit, by the source's call; [ ] = another dose, or the depositor's remark. An excerpt weighted towards active compounds, which were near 19% of everything screened. Unless noted, calls follow the shape of the dose curve; as a rule, active = well fitted curve in the direction sought with a large enough effect; inconclusive = small, poorly fitted or top-dose-only effect, or another doubt; inactive = no such curve, though single readings can be large; an effect the other way counts as inactive or inconclusive. Unless noted, % is scaled to controls: 0 for no effect and ±100 for the full control effect.

Results for COc1ccc(C)c2sc(N(Cc3cccnc3)C(=O)CCc3ccccc3)nc12 ?
DT40 TDP1 CPT: inconclusive; TDP1 cell noCPT: 14.6µM*

What do the screens show for `Cc1ccc2[nH]cc(CCNC(=O)c3ccc4c(c3)OCO4)c2c1`?
DT40 TDP1 CPT: -19.2%; ELG1 repair inh: -2.3%; TDP1 cell noCPT: -26.2%; IL1B secr inh: -52.9*; HT1080-NT tox: 13.1%; HT1080 IDH1KD tx: 11.6%

How did C=C(Br)Cn1c(CC(C)C)nc2ccccc21 do in these assays?
DT40 TDP1 CPT: 11.6µM*; ELG1 repair inh: -19.2%; TDP1 cell noCPT: 9.2µM*; IL1B secr inh: 0.0; HT1080-NT tox: 1.3%; HT1080 IDH1KD tx: 0.7%

Results for COc1ccc(N2CC(NS(=O)(=O)c3cccnc3)CC2=O)cc1 (configuration not stated) ?
DT40 TDP1 CPT: 7.8%; ELG1 repair inh: 1.7%; TDP1 cell noCPT: -8.1%; IL1B secr inh: 23.8; HT1080-NT tox: -1.4%; HT1080 IDH1KD tx: 13.7%

What do the screens show for `COc1ccc(CNC(=O)c2cc3sccc3n2Cc2ccc(C)cc2)cc1`?
DT40 TDP1 CPT: -28.4%; TDP1 cell noCPT: -63.8%

Results for NC(=O)c1sc2nc3c(c(-c4ccco4)c2c1N)CCCC3 ?
DT40 TDP1 CPT: inconclusive; ELG1 repair inh: 9.2µM*; TDP1 cell noCPT: 16.4µM*; IL1B secr inh: -6.5; HT1080-NT tox: 7.6%; HT1080 IDH1KD tx: 4.8%

What do the screens show for `CN(C)S(=O)(=O)c1cccc(NC(=S)NN=C(Cc2ccccc2)Cc2ccccc2)c1`?
DT40 TDP1 CPT: 5.8µM*; ELG1 repair inh: 0.7%; TDP1 cell noCPT: 5.17µM*; IL1B secr inh: 12.9; HT1080-NT tox: 5.6%; HT1080 IDH1KD tx: 13.3%

How did COc1ccc(-n2c(-c3ccc(F)cc3)cn3c4c(=O)n(C)c(=O)n(C)c4nc23)cc1 do in these assays?
DT40 TDP1 CPT: -4.0%; TDP1 cell noCPT: 6.6%

What do the screens show for `Cc1oc(-c2cccc(Cl)c2)nc1CN1CCC(C(=O)NCCCN2CCCC2=O)CC1`?
DT40 TDP1 CPT: 2.0%; ELG1 repair inh: -9.5%; TDP1 cell noCPT: -5.3%; IL1B secr inh: -28.0; HT1080-NT tox: -11.8%; HT1080 IDH1KD tx: -1.7%

What do the screens show for `O=C(CN1CCN(Cc2ccccc2)CC1)Nc1cccc(S(=O)(=O)N2CCCCCC2)c1`?
DT40 TDP1 CPT: inconclusive; ELG1 repair inh: 0.0%; TDP1 cell noCPT: inconclusive; IL1B secr inh: -68.8*; HT1080-NT tox: -25.9%; HT1080 IDH1KD tx: inconclusive

Results for COc1ccc(NS(=O)(=O)c2ccc(Br)cc2)cn1 ?
DT40 TDP1 CPT: 1.7%; ELG1 repair inh: 10.2%; TDP1 cell noCPT: inconclusive; IL1B secr inh: -12.1; HT1080-NT tox: -16.6%; HT1080 IDH1KD tx: -15.7%

How did Cc1ccc(Cn2c(C)c(C(=O)NCc3cccs3)sc2=O)cc1 do in these assays?
DT40 TDP1 CPT: inconclusive; TDP1 cell noCPT: -29.9%; IL1B secr inh: inconclusive; HT1080-NT tox: 4.9%; HT1080 IDH1KD tx: -0.8%

Results for CC1=NN(C(=S)Nc2ccccc2)C(c2ccccc2)C1 (configuration not stated) ?
DT40 TDP1 CPT: -3.5%; ELG1 repair inh: inconclusive; TDP1 cell noCPT: -10.5%; IL1B secr inh: -6.4; HT1080-NT tox: -7.3%; HT1080 IDH1KD tx: -7.9%

What do the screens show for `COc1ccc(-c2sc3ccc(OC)cc3c2-c2ccc(OC)nc2)cc1`?
DT40 TDP1 CPT: inconclusive; ELG1 repair inh: inconclusive; TDP1 cell noCPT: inconclusive; IL1B secr inh: -3.0; HT1080-NT tox: -12.3%; HT1080 IDH1KD tx: -1.4%

Results for O=C(NCc1cccc(F)c1)c1cccc2c1C(=O)c1ccc(Cl)cc1S2(=O)=O ?
DT40 TDP1 CPT: inconclusive; ELG1 repair inh: -16.2%; TDP1 cell noCPT: 4.8%; IL1B secr inh: 0.0; HT1080-NT tox: -9.6%; HT1080 IDH1KD tx: -18.2%

How did COc1cc(/C=N\N=C2/SC(CC(=O)O)C(=O)N2c2ccc(O)cc2)ccc1O (configuration not stated) do in these assays?
DT40 TDP1 CPT: -2.4%; ELG1 repair inh: 1.9%; TDP1 cell noCPT: 1.9%; IL1B secr inh: 16.8; HT1080-NT tox: 16.3%; HT1080 IDH1KD tx: 7.7%

What do the screens show for `c1ccc(N2CCN(c3nc4ccccc4n4cnnc34)CC2)cc1`?
DT40 TDP1 CPT: inconclusive; ELG1 repair inh: inconclusive; TDP1 cell noCPT: inconclusive; IL1B secr inh: 10.6; HT1080-NT tox: 5.4%; HT1080 IDH1KD tx: 2.6%

How did C[C@H]1CN([C@@H](C)CO)C(=O)c2cccc(NC(=O)C3CC3)c2O[C@H]1CN(C)Cc1ccc(C(F)(F)F)cc1 do in these assays?
DT40 TDP1 CPT: -27.6%; ELG1 repair inh: 9.2%; TDP1 cell noCPT: inconclusive; IL1B secr inh: -2.5; HT1080-NT tox: -2.9%; HT1080 IDH1KD tx: -4.6%

What do the screens show for `Cn1cccc1-c1cc(C(=O)N/N=C/C=C/c2ccccc2)[nH]n1`?
DT40 TDP1 CPT: inconclusive; ELG1 repair inh: -11.3%; TDP1 cell noCPT: inconclusive; IL1B secr inh: -90.5*; HT1080-NT tox: -5.5%; HT1080 IDH1KD tx: -9.2%

How did O=C1/C(=C/Nc2ccc3c(c2)OCO3)CCc2ccccc21 do in these assays?
DT40 TDP1 CPT: 25.9µM*; ELG1 repair inh: inconclusive; TDP1 cell noCPT: inconclusive; IL1B secr inh: -2.5; HT1080-NT tox: inconclusive; HT1080 IDH1KD tx: inconclusive

Results for Clc1ccccc1Cn1cccc1C1=NC(Cc2ccccc2)CO1 (configuration not stated) ?
DT40 TDP1 CPT: 3.6%; TDP1 cell noCPT: -16.4%

Results for Cc1ccc(NC(=O)CN2C(=O)C(c3ccc(F)cc3)=NC2(C)C)c(C)c1 ?
DT40 TDP1 CPT: -4.0%; TDP1 cell noCPT: -21.9%

What do the screens show for `C/C(=N\NC(=O)c1csc(C)c1C)c1ccc(C)s1`?
DT40 TDP1 CPT: 2.59µM*; ELG1 repair inh: inconclusive; TDP1 cell noCPT: 2.91µM*; IL1B secr inh: -15.5; HT1080-NT tox: 7.1%; HT1080 IDH1KD tx: -1.8%
